From PubChem BioAssay (NCATS)
Records with an inconclusive call do not appear. Activity calls are given as the source filed them. Calls follow the shape of the dose curve; as a rule, active = well fitted inhibition curve with a large enough effect; inconclusive = small, poorly fitted or top-dose-only effect; inactive = no such curve, though single readings can be large or run the other way.

Each compound was assayed against N-terminal Xaa-Pro-Lys N-methyltransferase 1 (Homo sapiens) (UniProt Q9BV86) (assay: qHTS Assay for Inhibitors of N-terminal methyltransferase 1 (NTMT1): LOPAC validation of the NTMT1 SAHH-coupled ThioGlo3 Assay (AID 1347143;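 also: SAH from peptide methylation measured as thiol fluorescence via SAHH coupling and ThioGlo3; % is scaled to controls: 0 for no effect and ±100 for the full control effect; nearly all actives have a fitted effect of over 70% in size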)). Settings: recombinant NTMT1, SAHH-coupled ThioGlo3 fluorescence; series mostly up to 114 µM; activity change, negative = inhibition: at the top concentration.
How it was run: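 Steps: dispense 125nM NTMT1; pin-transfer test compounds at several concentrations, with 1uM RCC1-6 peptide as control; incubate 1 min; start with reagent holding 100uM SAM, 10uM SAHH, 15uM ThioGlo3; read at 0 and 30 min.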

Sequence of N-terminal Xaa-Pro-Lys N-methyltransferase 1 (Homo sapiens) (Q9BV86 whole entry, looked up): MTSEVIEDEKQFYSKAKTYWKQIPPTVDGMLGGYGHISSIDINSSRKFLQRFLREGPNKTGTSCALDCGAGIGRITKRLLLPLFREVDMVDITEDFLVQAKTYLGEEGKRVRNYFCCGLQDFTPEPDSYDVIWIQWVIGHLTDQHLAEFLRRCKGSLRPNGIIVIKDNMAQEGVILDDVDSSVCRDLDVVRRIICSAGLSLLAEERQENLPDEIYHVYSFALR

Row | SMILES | activity change, negative = inhibition
1 | NC(=O)CN1CCCC1=O | -13.8% (inactive)
2 | COc1ccc(C(=O)N2CCCC2=O)cc1 | -12.4% (inactive)
3 | O=C(O)c1nn(Cc2ccc(Cl)cc2Cl)c2ccccc12 | -11.6% (inactive)
4 | COC(=O)C1=CCCN(C)C1 | -14.7% (inactive)

Each compound was assayed on Zika virus NS2B-NS3 protease (unlinked) (assay: Optimization of GU AMC qHTS for Zika virus inhibitors: Unlinked NS2B-NS3 protease assay (AID 1347151;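 also: 0% = no-inhibitor control and -100% = no-enzyme control; nearly all actives have a fitted effect of over 80% in size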)). Settings: recombinant ZIKV NS2B-NS3 protease, fluorogenic AMC substrate; series mostly up to 52.5 µM; activity change, negative = inhibition: at the top concentration.
How it was run: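 Percent inhibition is derived from the 15-min change in AMC fluorescence, normalized against no-inhibitor and no-enzyme controls, then fitted to a 4-parameter Hill curve. Aprotinin was the intraplate control.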

Row | SMILES | activity change, negative = inhibition
5 | NC(=O)CN1CCCC1=O | 3.41% (inactive)
6 | COc1ccc(C(=O)N2CCCC2=O)cc1 | 0.467% (inactive)
7 | CC(C)=CCN1CC[C@@]2(C)c3cc(O)ccc3C[C@@H]1[C@@H]2C | -12.9% [at 114 µM] (inactive)
8 | COC(=O)C1=CCCN(C)C1 | 2.34% (inactive)
